# Laboratory results: PubChem BioAssay (Tox21)
# Results filed as inconclusive are left out. Active and inactive are the calls of the source. Calls follow the shape of the dose curve; as a rule, active = well fitted curve in the direction sought with a large enough effect in the signal ratio in the repeat runs (not every such curve was filed as active); inconclusive = weak or mixed curves, or a change in a side signal; inactive = no such curve, though single readings can be large or run the other way; the % refers to the signal ratio.
# Assay: qHTS assay to identify small molecule agonists of the NFkB signaling pathway (AID 1159509)
# Conditions: NFkB-bla ME-180 cells, beta-lactamase FRET ratio, 5 h; series mostly up to 61 µM; activation: at the top concentration
# Description: National Center for Advancing Translational Sciences [NCATS]
# NIH Chemical Genomics Center [NCGC]
# U.S. Environmental Protection Agency [EPA]
# National Institutes of Environmental Health Sciences [NIEHS]
# National Toxicology Program [NTP]
# U.S. Food and Drug Administration [FDA]
# Transcription factors and their stimulated target gene expression play pivotal roles across many cellular processes including responses to environmental stimuli. Proper regulation of associated pathways is critical to maintain cell health and function. Constitutive activation of transcription factor pathways has been implicated in tumors as it may block cellular functions such as apoptosis and lead to invasion and metastasis. One important transcription factor that stimulates gene expression in response to cytokines, UV radiation, and other stimuli is nuclear factor-kappa B (NFkB). To measure activation of the NFkB pathway, the CellSensor NFkB-bla ME-180 cell line (Life Technologies, Carlsbad, CA) that stably expresses beta-lactamase reporter gene under the regulation of a NF-kB response element was used. This assay allows measurement of the NFkB pathway activity induced by compounds in a ME-180 cell line. This system quantitates NF-kB activity using a FRET-based assay system where beta-lactamase expression disrupts FRET, allowing for fluorescent measurement of activity. This cell line has been used to screen the Tox21 10K compound library and to identify compounds that induce the NFkB pathway activity.
# Tox21 Assay Protocol Summary:
# NFkB-bla ME-180 cells were dispensed at 2,000 cells/6 uL of assay medium per well into black wall/clear-bottom 1536-well plates using a Multidrop Combi (ThermoFisher Scientific, Waltham, MA) dispenser. After the assay plates were incubated at 37 C and 5% CO2 for an overnight, 23 nL of compounds dissolved in DMSO, positive controls or DMSO only was transferred to the assay plate by a Pintool station (Kalypsys, San Diego, CA). The assay plates were incubated at 37 C and 5% CO2 for 5 hr. One uL of LiveBLAzer B/G FRET substrate (Life Technologies) was added using a Flying Reagent Dispenser (Aurora Discovery, San Diego, CA) and the plates were incubated at room temperature for 1.5 hr. Fluorescence intensity (405 nm excitation, 460 nm and 530 nm emissions) was measured using an Envision plate reader (PerkinElmer, Shelton, CT).
# % is scaled to controls: 0 for no effect and ±100 for the full control effect.
row,SMILES,activation
1,CC1CCN(CCCC(=O)c2ccc(F)cc2)CC1,-0.0088% (inactive)
2,C#CC(O)CCCCC (stereo not given),-0.299% [at 78.8 µM] (inactive)
3,Fc1ccccc1-c1ccccc1,0.629% [at 78.8 µM] (inactive)
4,N#CC1(O)CCCCC1,0.0656% [at 78.8 µM] (inactive)
5,OC/C=C/c1ccccc1,0.0232% [at 78.8 µM] (inactive)
6,Cc1c(C)n(CCN(C)C)c2ccc(C(=O)OCCN(C)C)cc12,0.67% (inactive)
7,CCCCCCOC(=O)CC(CC(=O)OCCCCCC)(OC(=O)CCC)C(=O)OCCCCCC,0.005% (inactive)
8,Nc1[nH]c(=O)ncc1F,-0.005% (inactive)
9,COc1cc(C)cc(O)c1,-0.149% (inactive)
10,COc1cc(O)cc(O)c1,-0.373% (inactive)
11,Nc1ccn(C2CO[C@H](CO)O2)c(=O)n1 (stereo not given in full),-0.956% (inactive)
12,CCCCCCC(CCCCCCCCCCC(=O)OCC(COC(C)=O)OC(C)=O)OC(C)=O (stereo not given),-0.0812% (inactive)
13,COCCOC(=O)CC#N,-0.173% (inactive)
14,CCCCNc1ccccc1,-0.0999% (inactive)
15,C[C@H](O)C(=O)Nc1c(I)c(C(=O)NC(CO)CO)c(I)c(C(=O)NC(CO)CO)c1I,-0.28% (inactive)
16,NC(=S)Nc1cccc2ccccc12,-0.909% [at 6.95 µM] (inactive)
17,NC(N)=NS(=O)(=O)c1ccc(N)cc1,-0.207% (inactive)
18,Nc1ncnc2c1ncn2Cc1c(F)cccc1Cl,-0.0811% (inactive)
19,COC(=O)CCCCCCCCC(=O)OC,-0.138% [at 78.8 µM] (inactive)
20,O=C(CCOCCOCCOCCOCCC(=O)Nc1c(I)cc(I)c(C(=O)O)c1I)Nc1c(I)cc(I)c(C(=O)O)c1I,-0.275% (inactive)

row,SMILES,activation
1,Nc1ccc2cc(S(=O)(=O)O)ccc2c1,0.0535% (inactive)
2,CC(=O)OC(C)(C)C,-0.511% (inactive)
3,CNc1ncnc2nc[nH]c12,0.096% [at 78.8 µM] (inactive)
4,C=CCOCC(O)CS(=O)(=O)O (stereo not given),0.132% [at 78.8 µM] (inactive)
5,CCCCCCC(=O)OCC,0.0886% (inactive)
6,CCN1CCCC(OC(=O)C(c2ccccc2)c2ccccc2)C1 (stereo not given),0.127% (inactive)
7,CC(C)[C@H](N)C(=O)OCCOCn1cnc2c(=O)[nH]c(N)nc21,0.605% (inactive)
8,CC(=O)N[C@@H](CCC(N)=O)C(=O)O,-0.0898% (inactive)
9,O=[N+]([O-])c1ccc(Oc2ccc([N+](=O)[O-])cc2)cc1,0.191% [at 78.8 µM] (inactive)
10,CC(C)(O)C(=O)c1ccc(OCCO)cc1,-0.0812% (inactive)
11,C=CCOc1nc(OCC=C)nc(OCC=C)n1,0.857% (inactive)
12,C#CC(O)C(CC)CCCC (stereo not given),0.569% (inactive)
13,O=[N+]([O-])c1ccc(CCO)cc1,0.236% (inactive)
14,COc1ccc(COC=O)cc1,0.308% (inactive)
15,OC[C@H]1O[C@@H]2O[C@H]3[C@H](O)[C@@H](O)[C@@H](O[C@H]4[C@H](O)[C@@H](O)[C@@H](O[C@H]5[C@H](O)[C@@H](O)[C@@H](O[C@H]6[C@H](O)[C@@H](O)[C@@H](O[C@H]7[C@H](O)[C@@H](O)[C@@H](O[C@H]8[C@H](O)[C@@H](O)[C@@H](O[C@H]9[C@H](O)[C@@H](O)[C@@H](O[C@H]1[C@H](O)[C@H]2O)O[C@@H]9CO)O[C@@H]8CO)O[C@@H]7CO)O[C@@H]6CO)O[C@@H]5CO)O[C@@H]4CO)O[C@@H]3CO,-1.19% [at 28.5 µM] (inactive)
16,CC(C)(C)OC(=O)N1C[C@@H](F)C[C@H]1C(=O)O,0.0128% [at 78.8 µM] (inactive)
17,FC(F)(F)C(F)(F)C(F)(F)C(F)(F)C(F)(F)C(F)(F)C(F)(F)C(F)(F)C(F)(F)C(F)(F)F,-0.0985% [at 6.95 µM] (inactive)
18,CC(C)CCCCCCN,-0.706% (inactive)
19,c1ccc2cnncc2c1,-0.732% (inactive)
20,CN(C)C(=O)C(CCN1CCC(O)(c2ccc(Cl)cc2)CC1)(c1ccccc1)c1ccccc1,-0.548% (inactive)
